D1 allo mod: allosteric modulators of human D1 dopamine receptor; B-score at 10 µM; 58,000 compounds, 5.9% hits; HEK293 D1, CRE-luciferase, dopamine EC30 potentiation; actives deviate in either direction;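 active means luminescence count or its row- and column-corrected plate score outside the 99.7% band of the plate's sample wells, on either side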
HePTP inhibitor: human HePTP phosphatase inhibition; P35236; recombinant HePTP phosphatase activity, OD absorbance; inhibition, % at 20 µM; 110,000 compounds, 0.64% hits; AID 521; in the data active means inhibition above about 50%;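 further: plate controls were vehicle for no effect and reference inhibitor for full effect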
TNAP act DEA: activators of human TNAP at intermediate phosphate acceptor; P05186; purified TNAP, CDP-star luminescence, 100 mM DEA, 30 min; active compounds read high; scale: 0 levamisole-inhibited, 1 vehicle-only enzyme; activation factor at 20 µM; 64,000 tested, under 10 active; AID 813;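 active means activation factor of at least 2 at 20 µM, relative to controls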
Target sequence (P05186 whole entry, looked up): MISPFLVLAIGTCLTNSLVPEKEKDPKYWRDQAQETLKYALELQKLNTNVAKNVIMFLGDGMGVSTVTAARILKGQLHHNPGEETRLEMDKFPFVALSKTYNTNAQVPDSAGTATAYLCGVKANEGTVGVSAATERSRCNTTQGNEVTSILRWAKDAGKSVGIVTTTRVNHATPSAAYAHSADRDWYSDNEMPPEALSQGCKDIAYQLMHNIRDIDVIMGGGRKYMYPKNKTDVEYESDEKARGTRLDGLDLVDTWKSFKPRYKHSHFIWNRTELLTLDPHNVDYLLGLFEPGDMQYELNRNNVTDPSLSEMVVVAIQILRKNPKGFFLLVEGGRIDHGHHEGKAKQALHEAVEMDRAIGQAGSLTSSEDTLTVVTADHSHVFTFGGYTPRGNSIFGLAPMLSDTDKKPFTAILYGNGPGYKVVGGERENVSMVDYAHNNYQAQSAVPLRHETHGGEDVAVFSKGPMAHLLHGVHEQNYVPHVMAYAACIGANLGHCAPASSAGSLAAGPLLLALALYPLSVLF
Calb biofilm kill: kills Candida albicans biofilms. C. albicans biofilm + clotrimazole, Alamar Blue. inhibition, % at 6 µM. 85,000 compounds, 0.14% hits. AID 834;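 active means inhibition above 20%; inactive means inhibition below 20%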;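 further: preformed 24 hr biofilms exposed to compound for 48 hr; 0% = biofilm without compound and 100% = blank killed by clotrimazole plus chlorhexidine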
PLAP activator: activates human placental alkaline phosphatase; P05187; purified PLAP enzyme, luminescent substrate read-out; active compounds read high; activation fold at 20 µM; 96,000 compounds, 1.2% hits; in the data active means activation fold above about 2
hDAT+cocaine: modulates human dopamine transporter uptake under cocaine | Q01959 | LLC-PK1 hDAT cells, [14C]-dopamine uptake with cocaine IC80; actives deviate in either direction | B-score at 10 µM | 110,000 compounds, 1.3% hits | AID 449768;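 active means Z score or B-score, a plate-position-corrected score, falls beyond the plate's 99.7% confidence bounds, in either direction; inactive means both scores lie inside the 99.7% bounds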;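 further: scored against the spread of the other compound wells on the same plate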
Numbers without * were called inactive. The full list was thinned out, with hits kept by preference.

For CCOC(=O)c1c(-c2ccc(Cl)cc2)csc1NC(=O)c1ccco1 the results were HePTP inhibitor 8.
Screening COc1cc(/C=N/N2C(=O)CSC2=S)ccc1O returned HePTP inhibitor 9, Calb biofilm kill 6, PLAP activator 2.2* and hDAT+cocaine 0.07.
`CCCCN(CCCC)S(=O)(=O)c1ccc2oc(C(=O)N3CCOCC3)c(C)c2c1` gave D1 allo mod -0.24, HePTP inhibitor 1, TNAP act DEA 0.9, Calb biofilm kill 0, PLAP activator 1.3 and hDAT+cocaine 0.68.
Screening Cn1c(=O)[nH]c(=O)c2c1nc(NC1CCCCC1)n2CCO returned D1 allo mod 1.9, HePTP inhibitor 2, TNAP act DEA 0.9 and hDAT+cocaine -0.28.
For Cc1ccccc1OCC(=O)N1N=C(c2ccc(F)cc2)CC1(O)C(F)(F)F (stereo not drawn) the results were HePTP inhibitor -13.
`C/C(=N\N=C1\NC(=O)C(CC(=O)Nc2ccc(C(=O)O)cc2)S1)c1ccc([N+](=O)[O-])cc1` (stereo not drawn) gave HePTP inhibitor 94*.
`C=CCNc1ncnc2c1cnn2-c1ccc(Cl)cc1` gave HePTP inhibitor -8, TNAP act DEA 1, Calb biofilm kill 15, PLAP activator 0.9 and hDAT+cocaine -0.031.
`O=C(NC1CC1)c1ccc(-c2nc3ccccc3s2)s1` gave D1 allo mod -6*, HePTP inhibitor 0, TNAP act DEA 1, PLAP activator 1 and hDAT+cocaine 0.017.
Screening COc1cccc(C(=O)Nc2nnc(C(C)C)s2)c1 returned D1 allo mod -3.3*, HePTP inhibitor -9, TNAP act DEA 0.9, Calb biofilm kill 7 and hDAT+cocaine 0.45.
For CCCC(=O)c1ccc(N2CCN(C(=O)c3ccc(F)cc3)CC2)c(F)c1 the results were HePTP inhibitor -5.
O=c1oc2cc(O)c([N+](=O)[O-])cc2cc1-c1csc(-c2cc3ccccc3oc2=O)n1 was read as HePTP inhibitor 84*.
Screening CC(C)c1ccccc1OCCCN1CCCCC1 returned HePTP inhibitor -2.
CNC(=O)c1ccsc1NC(=O)c1ccccc1 was read as D1 allo mod 17*, HePTP inhibitor 12, TNAP act DEA 0.9, Calb biofilm kill -10 and hDAT+cocaine 1.2.
c1ccc(NCc2nnc3n2CCCCC3)cc1 was read as D1 allo mod -0.96, HePTP inhibitor 2, TNAP act DEA 1, Calb biofilm kill 7, PLAP activator 0.9 and hDAT+cocaine 1.9*.
For COc1ccc(C(=O)CSc2nnc(-c3ccco3)n2-c2ccccc2)cc1 the results were HePTP inhibitor -3.
`Cc1[nH]n(-c2ccccc2)c(=O)c1C=Nc1ccc(Cl)cc1` gave HePTP inhibitor 4.
Screening CCN(CC)c1ccc(NC(=O)COc2cc(C)c(Cl)c(C)c2)cc1 returned HePTP inhibitor -10.
For O=C1NC(=S)N(C(=O)c2ccc(F)cc2)/C1=C/c1ccc2c(c1)OCO2 the results were HePTP inhibitor 7.
c1coc(Cn2c(SCc3nc4ccccc4[nH]3)nnc2-c2cccs2)c1 was read as D1 allo mod 0.74, HePTP inhibitor 7, TNAP act DEA 1, Calb biofilm kill 6, PLAP activator 2.1* and hDAT+cocaine 0.85.
CCN(CC)S(=O)(=O)c1ccc(Cl)c(C(=O)Nc2ccccc2C(=O)O)c1 was read as HePTP inhibitor 4.
For CCOc1cccc(NCc2cc3c(C(C)(C)C)nn(-c4ccccc4)c3[nH]c2=O)c1 the results were Calb biofilm kill 4, PLAP activator 12 and hDAT+cocaine 0.3.
Screening Nc1ccc2nc(SCC(=O)c3ccc(-c4ccccc4)cc3)sc2c1 returned HePTP inhibitor 3.
`COc1cccc(C2C=C(c3ccc(OC)cc3OC)Nc3nnnn32)c1` (stereo not drawn) gave D1 allo mod 0.12, HePTP inhibitor 7, TNAP act DEA 0.9, Calb biofilm kill 10, PLAP activator 1.4 and hDAT+cocaine 0.82.
Screening N#Cc1nc(-c2cccs2)oc1NCc1ccccc1 returned HePTP inhibitor 7, TNAP act DEA 0.8, Calb biofilm kill -4, PLAP activator 0.9 and hDAT+cocaine 1.2.
